# HePTP inhibitor – inhibitors of human HePTP phosphatase; P35236; inhibition, % at 20 µM; 110,000 tested, 0.64% active; recombinant HePTP phosphatase activity, OD absorbance; in the data active = inhibition above about 50%;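 also: plate controls were vehicle for no effect and reference inhibitor for full effect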
# ERa coact inh – blocks coactivator binding to human estrogen receptor alpha; P03372; TR-FRET ER-alpha LBD / SRC-1 peptide, estradiol-bound; inhibition, % at 25.6 µM; 86,000 tested, 1.7% active; AID 629; in the data active = inhibition above about 50%;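 also: 0% = receptor plus peptide control and 100% = peptide only without receptor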
# ERa coact pot – ER-alpha (human) coactivator binding potentiation; P03372; TR-FRET ERalpha-LBD/SRC-Cy5 coactivator binding, 2 h; 100 = basal binding, no effect; coactivator binding (% of control), % at 25.6 µM; 86,000 tested, 1.3% active; AID 639; in the data active = activity above about 200%;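 also: binding measured in presence of low estradiol as agonist stimulus; 0% = peptide alone without receptor and 100% = receptor with peptide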
# Candida biofilm – kills Candida albicans biofilms | C. albicans biofilm + clotrimazole, Alamar Blue | inhibition, % at 6 µM | 85,000 tested, 0.14% active | AID 834;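 active = inhibition above 20%; inactive = inhibition below 20%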;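 also: preformed 24 hr biofilms exposed to compound for 48 hr; 0% = biofilm without compound and 100% = blank killed by clotrimazole plus chlorhexidine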
# Smad3 FoxH1 inh – Smad3 (human) transcription factor binding inhibition; inhibition, % at 25 µM; TR-FRET Smad3/Dy647-FoxH1 peptide binding, europium anti-His; P84022; 88,000 tested, 0.29% active;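 active = compounds that reduce the energy-transfer binding signal between the protein and its labelled peptide by more than half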;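 also: 0% = Smad3 plus labelled peptide maximal FRET and 100% = peptide-only background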
# Target sequence (P84022 whole entry, looked up): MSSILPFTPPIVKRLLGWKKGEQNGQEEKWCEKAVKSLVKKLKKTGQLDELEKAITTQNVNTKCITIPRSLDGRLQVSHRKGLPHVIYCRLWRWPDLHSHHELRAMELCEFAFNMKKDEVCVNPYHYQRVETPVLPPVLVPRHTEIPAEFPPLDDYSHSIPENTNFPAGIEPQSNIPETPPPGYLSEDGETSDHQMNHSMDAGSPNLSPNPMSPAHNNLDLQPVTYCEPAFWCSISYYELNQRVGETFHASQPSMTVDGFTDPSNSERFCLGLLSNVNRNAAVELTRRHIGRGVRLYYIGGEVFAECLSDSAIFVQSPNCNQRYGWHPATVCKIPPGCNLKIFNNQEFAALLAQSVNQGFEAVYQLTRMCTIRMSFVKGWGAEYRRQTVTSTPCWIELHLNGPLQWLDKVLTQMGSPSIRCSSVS
# ERb SRC1 inh – ER-beta (human) coactivator binding inhibition. Q92731. TR-FRET ER-beta LBD / SRC1-Cy5 peptide binding; receptor agonist-loaded with 1 µM estradiol. inhibition, % at 25.6 µM. 86,000 tested, 1.3% active;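 active = compounds whose percent inhibition of the receptor-coactivator binding signal exceeds about 50% in the single-dose screen, limit read from the data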;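 also: 0% = receptor plus peptide wells without compound and 100% = peptide-only wells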
# An asterisk follows results filed as active; / = not tested or not shown; ! = not confirmed by another sample; [ ] = another dose, or the depositor's remark. Most compounds without a hit are left out; they make up all but 2.9% or so of the library.
SMILES,HePTP inhibitor,ERa coact inh,ERa coact pot,Candida biofilm,Smad3 FoxH1 inh,ERb SRC1 inh
O=C1/C(=C/c2cccc3ccccc23)SC(=S)N1Cc1ccco1,6,/,/,/,/,/
O=C(NCCCCCCNC(=O)c1ccc(Br)s1)c1ccc(Br)s1,/,82*[fluorescence artefact?],417*,-4,-55,58*[fluorescence artefact?]
Cc1ccccc1N1C(=O)C(O)=C(C(=O)/C=C/c2ccccc2)C1c1ccc([N+](=O)[O-])cc1 (stereo not drawn),4,/,/,/,/,/
COC(=O)C1=CNC=C(C(=O)OC)C1c1cccs1,6,/,/,/,/,/
Brc1ccccc1-c1nnc(CSc2nnnn2-c2ccccc2)o1,6,51*,88,-1,4,27
N#Cc1c(-c2ccc(Cl)cc2)nc2n(c1=O)CCCS2,/,6,140,1,15,1
COc1ccc(NC(=O)CCc2ccccc2)cc1Cl,6,/,/,/,/,/
CCN(CC)c1ccc(N2C(=O)/C(=C/c3ccc(C(=O)O)cc3)SC2=S)cc1,104*,/,/,/,/,/
COC(=O)c1ccc(-c2n[nH]c(=O)c3ccccc23)cc1,4,1,296*[fluorescence artefact?],8,1,-2
Oc1oc(-c2ccccc2)nc1C=Nc1ccccc1,/,-15,118,0,-10,-19
COc1ccc(N(CC(=O)NCc2ccc(C)cc2)S(C)(=O)=O)cc1,5,/,/,/,/,/
O=C1N=C(N2CCOCC2)S/C1=C1\C(=O)N(Cc2ccccc2)c2ccc(Br)cc21,-5,93*[fluorescence artefact?],34,7,-4,44
CC(C)Oc1ccc(C(=O)NCc2cccnc2)cc1,104*!,-4,122,9,5,-2
CCOc1ccccc1NC(=O)CSCc1ccccc1,-2,/,/,/,/,/
CCOc1ccc(C2C(C(=O)OC)=CNC=C2C(=O)OC)cc1,-10,/,/,/,/,/
CCn1c(SC)nc2sc3c(c2c1=O)CCCC3,0,/,/,/,/,/
Cn1c(COc2ccccc2)nnc1SCc1nc2ccccc2[nH]1,5,1,120,6,94*,0
Oc1ccc(/C=N/Nc2nncc(-c3ccccc3)n2)c(O)c1,-1,/,/,/,/,/
C#CCOc1ccc(Br)c(/C=N/NS(=O)(=O)c2ccc(C)cc2)c1,-6,/,/,/,/,/
COC(=O)c1ccc2c(c1)C1C=CCC1C(c1ccc([N+](=O)[O-])cc1)N2 (stereo not drawn),10,/,/,/,/,/
Cc1ccc(S(=O)(=O)NCc2ccc3c(c2)cc(C)n3C)cc1,/,-4,106,13,-10,5
CCOC(=O)c1c(NC(=O)c2ccc(Cl)c([N+](=O)[O-])c2)sc2c1CCC2,-7,/,/,/,/,/
CC(=O)Nc1ccc2[nH]c(C)cc(=O)c2c1,0,77*,33,0,3,44
O=C1NC(=Nc2ccc(O)cc2)S/C1=C\c1ccc([N+](=O)[O-])cc1,93*,/,/,/,/,/
COc1cc2c(cc1OC)CN(Cc1nc3ccsc3c(=O)[nH]1)CC2,7,53*[fluorescence artefact?],59,1,9,49
SMILES,HePTP inhibitor,ERa coact inh,ERa coact pot,Candida biofilm,Smad3 FoxH1 inh,ERb SRC1 inh
O=C(NC1CCCCC1)c1noc2c1CCCCC2,11,50*[fluorescence artefact?],72,0,16,61*[fluorescence artefact?]
O=C1NCCCC2c3cc(O)c4ccccc4c3OC12N1CCCCC1 (stereo not drawn),8,43,37,6,29,55*
CSc1ccccc1NC(=O)c1noc2c1CCC2,17,92*[fluorescence artefact?],52,9,1,86*
O=C(c1cccc([N+](=O)[O-])c1)c1ccc2c(c1)C(=O)N(c1ccccc1C(=O)O)C2=O,-3,/,/,/,/,/
Cc1onc(-c2ccccc2)c1C(=O)Nc1ccc([N+](=O)[O-])cc1Cl,0,/,/,/,/,/
O=C(NCc1cccnc1)C1c2ccccc2C(=O)N1Cc1ccco1 (stereo not drawn),10,0,93,8,12,51*[fluorescence artefact?]
CC(C)C(C(=O)O)N1C(=O)/C(=C/c2ccccc2O)SC1=S (stereo not drawn),9,/,/,/,/,/
COc1ccc(C(=O)c2ccc(N3CCN(C(=O)c4ccc(F)cc4)CC3)c(F)c2)cc1Br,/,24,292*[fluorescence artefact?],3,11,22
Cn1c(=O)c2c(nc(SCCN3CCOCC3)n2Cc2ccccc2Cl)n(C)c1=O,5,3,104,3,-1,-14
Cc1c(C(=O)Nc2ccncc2)sc2nc(-c3ccc(F)cc3)cn12,10,-6,367*[fluorescence artefact?],32*,5,7
O=C1CCNc2cc3ccccc3cc21,13,82*[fluorescence artefact?],21,3,10,78*[fluorescence artefact?]
O=C(Nc1ccc(O)cc1)C1CC=CCC1 (stereo not drawn),-1,44,18,8,18,68*
CCOc1ccc2nc(NC(=O)CSc3nc4ccccc4c(=O)n3Cc3ccco3)sc2c1,2,17,138,7,5,53*[fluorescence artefact?]
CCCCCn1c(=O)[nH]c2cc(C(=O)N3CCN(Cc4ccc5c(c4)OCO5)CC3)ccc2c1=O,/,-4,182,4,14,0
COc1ccc2nc3oc(C(=O)Nc4ccc(OC)c(OC)c4)cc3cc2c1,/,63*[fluorescence artefact?],108,4,42,41
COc1cc(/C=C2/SC(=S)N(c3cccc(Cl)c3)C2=O)cc(OC)c1O,4,/,/,/,/,/
O=C(NC1CCCCC1)c1nc2nc(-c3ccccc3)cc(C(F)(F)F)n2n1,-10,/,/,/,/,/
COc1cc(NC(=O)c2cccs2)c(C(=O)OCC(=O)NC(=O)NC(C)(C)C)cc1OC,/,16,101,2,-12,75*
Cc1cc(C)n(CCc2nc3c4ccccc4nc(SCc4ccc(C#N)cc4)n3n2)n1,-1,59*[fluorescence artefact?],95,4,-7,33
COc1cc(C(=O)Nc2sc3c(c2C(=O)NCc2ccco2)CCCC3)cc(OC)c1OC,/,-14,125,2,4,-9
O=C1S/C(=C\c2cccc(Cl)c2)C(=O)N1c1ccc(Cl)cc1,11,/,/,/,/,/
COc1ccc(-c2nnc3sc(CN4C(=O)c5ccccc5C4=O)nn23)cc1,1,16,227*,6,-30,8
O=C(c1ccc(N2CCN(C(=O)c3ccccc3Br)CC2)cc1)c1cccc(F)c1,102*,/,/,/,/,/
O=C(O)CCCN1C(=O)/C(=C/c2cn(-c3ccccc3)nc2-c2cccc([N+](=O)[O-])c2)SC1=S,104*,/,/,/,/,/
O=C(NCc1cccnc1)C1c2ccccc2C(=O)N1Cc1ccccc1 (stereo not drawn),/,-6,109,8,1,-2
SMILES,HePTP inhibitor,ERa coact inh,ERa coact pot,Candida biofilm,Smad3 FoxH1 inh,ERb SRC1 inh
C=CCc1ccccc1OCCOc1c(Br)cc(/C=N/n2cnnc2)cc1OC,8,/,/,/,/,/
O=c1c2c3c(sc2nc2sc(CN4CCCCC4)cn12)CCCC3,/,51*[fluorescence artefact?],268*[fluorescence artefact?],4,21,29
COc1cc(C(=O)Nc2nnc(-c3sccc3C)s2)cc(OC)c1OC,14,32,476*,5,-276,31
O=C(COc1ccccc1)NCCc1ccccc1,-9,/,/,/,/,/
CC1=NN(c2ccc(C(=O)O)cc2)C(=O)/C1=C\c1ccc(-c2cccc(C(=O)O)c2)o1,101*,/,/,/,/,/
Cc1cc(OCC(=O)Nc2ccc(-c3nc4ncccc4o3)cc2)ccc1Cl,63*,/,/,/,/,/

# Screening data from PubChem.
